Results on 34 compounds are retold here after article PMC4336329 (PLoS ONE, 2015).

The whole screen tested about 310,000 compounds, of which about 2,200 (0.71%) showed an effect of 50% or more. Effects have a minus sign here. Shown is part of a subset that was picked to be rich in strong results.

This test deals with human ether-à-go-go-related gene (hERG) potassium channel (human, UniProt Q12809). The test can be described thus: primary screen, population patch clamp on CHO cells stably expressing hERG; higher = less effect of the substance. The procedure: Briefly, Chinese hamster ovary (CHO) cells stably expressing the hERG channel were dislodged from tissue culture flasks and dispensed into PPC plates. […] During the recording, background leak currents were estimated by a 100 ms step to -80 mV from an initial holding potential of -70 mV and subtracted from the subsequent current measurement. The campaign was conducted in two phases using slight differences in recording protocol. In the first phase, the initial voltage pulse used a 100 ms step to -30 mV from a holding potential of -70 mV, a 2 s conditioning step to +25 mV, and a 2 s test step to -30 mV. During the second phase of the screen, the potential during the conditioning step was raised to +45 mV. In both phases of the campaign, a secondary voltage pulse was applied using the same parameters as the second phase initial pulse. The initial and secondary pulses were applied in the absence of compound, and upon application of 1 μM and 10 μM test concentrations. Small molecule effects on hERG current density were quantified by […].
human ether-à-go-go-related gene (hERG) potassium channel, sequence (Q12809 whole entry, looked up): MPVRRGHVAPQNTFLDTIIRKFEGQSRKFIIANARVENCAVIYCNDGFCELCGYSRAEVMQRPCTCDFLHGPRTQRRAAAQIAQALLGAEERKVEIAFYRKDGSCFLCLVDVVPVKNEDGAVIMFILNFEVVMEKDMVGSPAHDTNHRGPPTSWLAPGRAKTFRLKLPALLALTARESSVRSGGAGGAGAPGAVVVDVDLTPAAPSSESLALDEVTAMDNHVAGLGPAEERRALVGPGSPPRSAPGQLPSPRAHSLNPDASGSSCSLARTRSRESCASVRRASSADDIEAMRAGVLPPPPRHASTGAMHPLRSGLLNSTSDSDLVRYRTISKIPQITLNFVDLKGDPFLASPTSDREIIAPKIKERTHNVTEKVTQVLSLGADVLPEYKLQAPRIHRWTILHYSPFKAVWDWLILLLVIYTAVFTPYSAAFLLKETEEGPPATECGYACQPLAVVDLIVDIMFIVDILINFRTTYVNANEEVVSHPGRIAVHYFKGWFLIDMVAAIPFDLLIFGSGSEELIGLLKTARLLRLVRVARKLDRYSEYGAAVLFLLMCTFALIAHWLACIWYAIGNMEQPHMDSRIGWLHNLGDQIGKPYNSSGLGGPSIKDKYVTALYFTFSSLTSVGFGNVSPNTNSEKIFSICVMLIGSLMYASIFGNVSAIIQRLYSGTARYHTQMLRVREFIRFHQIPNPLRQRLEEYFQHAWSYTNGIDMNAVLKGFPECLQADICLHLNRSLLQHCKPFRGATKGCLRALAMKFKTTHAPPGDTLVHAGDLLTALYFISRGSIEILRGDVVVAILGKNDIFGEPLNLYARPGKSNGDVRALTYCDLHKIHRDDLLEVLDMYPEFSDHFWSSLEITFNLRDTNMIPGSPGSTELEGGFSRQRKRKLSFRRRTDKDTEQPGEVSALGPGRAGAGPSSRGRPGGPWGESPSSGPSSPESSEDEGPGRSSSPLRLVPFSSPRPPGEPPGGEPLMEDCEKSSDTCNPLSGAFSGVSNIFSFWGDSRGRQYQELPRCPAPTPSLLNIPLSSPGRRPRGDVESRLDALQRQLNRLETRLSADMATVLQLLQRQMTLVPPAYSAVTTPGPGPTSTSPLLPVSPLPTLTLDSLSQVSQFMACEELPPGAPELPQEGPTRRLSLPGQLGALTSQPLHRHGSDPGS
For the compound `Cc1[nH]c2ccc(C(=O)N3CCN(Cc4ccccc4)CC3)cc2c1C`, the “hERG current change (%, negative = inhibition) at 1uM” value came out at 0.829%. For the compound `O=C(c1cc2ccccc2oc1=O)N(Cc1cccs1)Cc1ccccc1Cl`, the “hERG current change (%, negative = inhibition) at 1uM” value was 2.42%. With `CCOc1cc(N2CCOCC2)c(OCC)cc1NCC(=O)N1CCN(Cc2ccccc2)CC1.Cl` the figure was 9.92%; with `Cc1ccc(Cn2c(C3CCCN3c3nc(C)cs3)nc3cc(C(F)(F)F)ccc32)cc1` (stereo not shown), 8.04%; with `COc1ccc(C(=O)N2CCN(CCc3ccccc3)CC2)cc1[N+](=O)[O-]`, -73.5%. With `CN1CCN(C(=O)c2cnn(-c3ccccc3)c2NC(=O)c2ccccc2)CC1` the figure was 10.4%; with `C/C=C1\COC(C(=O)NCc2ccncc2)(C(F)(F)F)C=C1C=C1CCCCC1` (stereo not shown), 12.8%; with `COc1ccc(CC(NC(C)=O)C(=O)NC2CCN(C(=O)Nc3ccc(Cl)cc3)CC2)cc1OC` (stereo not shown), 10.2%.

`O=c1cc(CN2CCN(S(=O)(=O)/C=C/c3ccccc3)CC2)c2ccc(O)cc2o1`: the “hERG current change (%, negative = inhibition) at 1uM” value is on record as -29.8%. For `CCCCN(C)C(=O)C1CCN(Cc2cccc(OCc3ccccc3)c2)CC1.O=C(O)C(=O)O` the value was -35.6%. With `CC(=O)c1c(C)[nH]c(C(=O)OCC(=O)Nc2ccc(Cl)c(S(=O)(=O)N(C)C)c2)c1C` the figure was -2.69%; with `COc1cccc2c3c(c(C)nc12)CCN3c1ccccc1`, -8.76%; with `O=C(NCCN1CCOCC1)c1cccc(Cl)c1`, 2.76%. With `O=C(CN(C(=O)CCC(=O)Nc1nccs1)c1ccc2c(c1)OCO2)NCc1ccc(F)cc1` the figure was 9.89%; with `COc1ccccc1N1CCN(C(=O)CCCN2C(=O)c3cccc4cccc(c34)C2=O)CC1.Cl`, -89.5%. Regarding `CC1CCc2c(sc3nc(CN4CCN(S(=O)(=O)c5ccccc5[N+](=O)[O-])CC4)[nH]c(=O)c23)C1` (stereo not shown), the “hERG current change (%, negative = inhibition) at 1uM” value stood at -0.366%. For `CSc1nnc(-c2ccc(O)cc2)n1C` the value was -1.62%; for `COc1c(C)cc(C(=O)C2CCCN(Cc3cccc4nccnc34)C2)cc1C` (stereo not shown), -21.2%; for `O=C(COc1ccc2c3c(c(=O)oc2c1)CCCC3)N1C[C@H]2C[C@@H](C1)c1cccc(=O)n1C2`, -6%. With `O=C(CSc1nc2c(cnn2-c2ccc(F)cc2)c(=O)[nH]1)N1CCCCCC1` the figure was 11%; with `Cn1cnnc1SCC(=O)NCc1cccc(C(F)(F)F)c1`, 24.1%; with `O=C(Nc1cccc(F)c1)NC1CC2CCCC(C1)N2C1CC1` (stereo not shown), 4.85%. With `Cc1sc2nc(C(C)C)nc(SCC(=O)N3CCN(C(=O)c4ccco4)CC3)c2c1C` the figure was -41.5%; with `CCOC(=O)C1(Cc2cccc(OC)c2)CCN(CC2CC=CCC2)CC1` (stereo not shown), -50.6%; with `Cc1cccc(NC(=O)c2cc3c(=O)n4ccccc4nc3n(CC(C)C)c2=N)c1`, -52.2%. For `O=C(COc1ccc(Cl)cc1)N1CCN(Cc2ccccc2)CC1`, the “hERG current change (%, negative = inhibition) at 1uM” value was 3.32%. For the compound `CCOC(=O)c1ccc(NC(=S)N(Cc2cccnc2)Cc2ccco2)cc1`, the “hERG current change (%, negative = inhibition) at 1uM” value came to 7.3%. Turning to `NC(=O)CSc1nnc(-c2ccccn2)n1N`, the “hERG current change (%, negative = inhibition) at 1uM” value was 12.4%. With `Cc1cn(COC/C=C/c2ccccc2)c(=O)[nH]c1=O` the figure was 7.16%; with `O=C(NCc1ccccc1)N1CCC(n2cnc3cc(F)ccc32)CC1`, -56.6%.

For the compound `COc1ccc(/C(N)=N/OC(=O)CCc2ccccc2)cc1`, the “hERG current change (%, negative = inhibition) at 1uM” value worked out at 4.26%. With `CCCN1C2CCCC1CC(NC(=S)Nc1cc(C)ccc1C)C2` (stereo not shown) the figure was 8.55%.

As to `Cc1ccc(NC(=O)CSc2nnc(-c3ccoc3C)n2CCCN(C)C)cc1Cl`, the “hERG current change (%, negative = inhibition) at 1uM” value was -70.2%. For `COc1cc2c(cc1OC)CN(c1nc(CN3CCOCC3)nc3sc4c(c13)CCCC4)CC2`, the “hERG current change (%, negative = inhibition) at 1uM” value is reported as -54%.
